Drawing on paper PMC7862700, “An all-to-all approach to the identification of sequence-specific readers for epigenetic DNA modifications on cytosine”, this text covers binding signal for eight sequences.

What all share (experiment): DAPPL (digital affinity profiling via proximity ligation, sequencing); 10 mM Tris-HCl pH 7.5, 50 mM NaCl, 1 mM DTT, 4% glycerol, room temperature, 30 min; GST-TFs on glutathione beads, 16-mer random dsDNA library, 0.1% formaldehyde crosslink after washing; high values mean tight binding
What all share (details): protein: recombinant; tags: N-terminal GST; dsDNA, one strand shown

One assay deals with T1, FLI1 (Homo sapiens, UniProt Q01543 1-452).
T1 sequence: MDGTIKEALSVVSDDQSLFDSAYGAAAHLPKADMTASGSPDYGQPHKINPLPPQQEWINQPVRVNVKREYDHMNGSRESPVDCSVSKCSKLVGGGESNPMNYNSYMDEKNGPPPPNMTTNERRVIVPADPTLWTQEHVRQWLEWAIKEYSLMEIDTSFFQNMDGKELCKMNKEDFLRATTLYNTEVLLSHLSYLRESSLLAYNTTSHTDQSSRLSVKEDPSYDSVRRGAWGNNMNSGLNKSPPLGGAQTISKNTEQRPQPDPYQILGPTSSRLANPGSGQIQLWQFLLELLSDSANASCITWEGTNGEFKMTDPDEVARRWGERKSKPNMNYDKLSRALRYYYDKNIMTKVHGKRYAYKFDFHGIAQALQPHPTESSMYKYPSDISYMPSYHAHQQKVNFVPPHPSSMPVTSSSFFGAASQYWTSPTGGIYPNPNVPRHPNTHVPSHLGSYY
The procedure, abridged:
(§1)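 Pools of DNA-barcoded human transcription factors, expressed in yeast as GST fusions on glutathione beads and combined with a tag-only sample, were incubated with 200 nmole of a 16-mer random double-stranded DNA library. Incubation took 30 min at room temperature in Tris/NaCl/DTT/glycerol buffer and was followed by washing, 0.1% formaldehyde crosslinking, proximity ligation (BsaI/T4 ligase, 1 h, 37 °C), PCR amplification and sequencing on an Illumina NextSeq500. Binding signal is the ratio of a hexamer's read frequency for a factor to its frequency for the tag-only sample.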

The next assay addresses T2, ELK1 (Homo sapiens, UniProt P19419 1-428).
T2 sequence: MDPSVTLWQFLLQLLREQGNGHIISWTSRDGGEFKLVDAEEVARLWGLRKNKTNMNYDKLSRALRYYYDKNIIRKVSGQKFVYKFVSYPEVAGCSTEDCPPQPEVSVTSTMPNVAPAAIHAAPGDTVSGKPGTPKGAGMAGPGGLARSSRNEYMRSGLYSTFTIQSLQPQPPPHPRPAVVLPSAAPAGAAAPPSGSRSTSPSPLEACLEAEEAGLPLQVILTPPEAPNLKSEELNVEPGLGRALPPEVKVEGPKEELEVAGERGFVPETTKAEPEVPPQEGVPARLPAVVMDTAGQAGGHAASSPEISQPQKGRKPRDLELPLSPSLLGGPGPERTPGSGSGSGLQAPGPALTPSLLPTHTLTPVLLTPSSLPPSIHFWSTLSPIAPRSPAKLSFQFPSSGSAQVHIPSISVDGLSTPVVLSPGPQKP
The gist of the method: as §1

The target in a further assay is T3, GABPA (Homo sapiens, UniProt Q06546 1-454).
T3 sequence: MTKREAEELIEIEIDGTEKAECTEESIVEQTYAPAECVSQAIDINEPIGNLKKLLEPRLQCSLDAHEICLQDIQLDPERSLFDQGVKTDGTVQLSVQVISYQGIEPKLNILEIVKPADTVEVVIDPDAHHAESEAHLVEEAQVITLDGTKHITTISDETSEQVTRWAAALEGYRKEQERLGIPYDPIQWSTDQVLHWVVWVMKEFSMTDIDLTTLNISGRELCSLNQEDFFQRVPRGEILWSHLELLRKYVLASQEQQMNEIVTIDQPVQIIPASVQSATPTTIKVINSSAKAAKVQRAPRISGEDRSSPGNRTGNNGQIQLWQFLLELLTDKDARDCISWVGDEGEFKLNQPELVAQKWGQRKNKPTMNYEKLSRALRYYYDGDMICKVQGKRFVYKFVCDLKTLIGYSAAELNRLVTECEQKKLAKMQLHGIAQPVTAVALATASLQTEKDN
The gist of the method: as §1

The target of a further assay is T4, ERG (Homo sapiens, UniProt P11308 1-479).
T4 sequence: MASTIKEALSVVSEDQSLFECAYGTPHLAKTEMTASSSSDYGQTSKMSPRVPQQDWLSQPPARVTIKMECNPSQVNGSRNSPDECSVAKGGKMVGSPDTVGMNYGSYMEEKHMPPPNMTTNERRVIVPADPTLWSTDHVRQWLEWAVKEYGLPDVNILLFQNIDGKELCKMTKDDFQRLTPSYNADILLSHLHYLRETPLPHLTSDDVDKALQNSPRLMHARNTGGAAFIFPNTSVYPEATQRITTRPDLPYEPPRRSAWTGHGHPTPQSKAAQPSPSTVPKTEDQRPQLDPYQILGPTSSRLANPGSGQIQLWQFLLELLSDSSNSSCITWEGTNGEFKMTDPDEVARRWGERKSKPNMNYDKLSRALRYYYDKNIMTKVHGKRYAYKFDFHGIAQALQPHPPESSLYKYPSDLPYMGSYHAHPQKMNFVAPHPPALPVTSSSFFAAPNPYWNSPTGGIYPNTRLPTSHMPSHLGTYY
The procedure, abridged: as §1

The target in a further assay is ELF1 (Homo sapiens, UniProt P32519 1-619). The gist of the method:
as §1

A further assay has as its target T5, EHF (Homo sapiens, UniProt Q9NZC4 1-300).
T5 sequence: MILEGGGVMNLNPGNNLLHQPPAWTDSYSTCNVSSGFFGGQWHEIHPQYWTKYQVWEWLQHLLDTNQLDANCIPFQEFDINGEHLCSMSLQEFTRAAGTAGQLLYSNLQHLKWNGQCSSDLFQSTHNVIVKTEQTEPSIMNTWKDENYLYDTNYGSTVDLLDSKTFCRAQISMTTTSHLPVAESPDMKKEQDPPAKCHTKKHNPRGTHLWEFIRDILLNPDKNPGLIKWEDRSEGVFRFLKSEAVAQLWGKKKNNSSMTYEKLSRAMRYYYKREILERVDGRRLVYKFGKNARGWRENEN
The procedure, abridged: as §1

The next assay deals with SPI1 (Homo sapiens, UniProt P17947 1-270). The gist of the method: as §1
Another assay has as its target SPIB (Homo sapiens, UniProt Q01892 1-262). The gist of the method:
as §1

The target in another assay is T6, ELK3 (Homo sapiens, UniProt P41970 1-407).
T6 sequence: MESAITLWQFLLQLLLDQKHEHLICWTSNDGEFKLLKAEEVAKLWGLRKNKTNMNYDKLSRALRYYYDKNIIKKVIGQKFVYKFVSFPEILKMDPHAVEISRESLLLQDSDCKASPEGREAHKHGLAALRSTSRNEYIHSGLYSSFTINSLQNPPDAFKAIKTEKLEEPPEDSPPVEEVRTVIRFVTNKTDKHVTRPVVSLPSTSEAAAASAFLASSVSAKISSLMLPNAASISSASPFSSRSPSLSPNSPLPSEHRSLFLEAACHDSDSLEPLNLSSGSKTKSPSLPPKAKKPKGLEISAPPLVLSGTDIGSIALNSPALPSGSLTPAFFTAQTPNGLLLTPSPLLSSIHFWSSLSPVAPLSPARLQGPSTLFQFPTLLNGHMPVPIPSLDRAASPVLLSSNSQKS
The gist of the method: as §1

Chain of ELF1 (P32519 whole entry): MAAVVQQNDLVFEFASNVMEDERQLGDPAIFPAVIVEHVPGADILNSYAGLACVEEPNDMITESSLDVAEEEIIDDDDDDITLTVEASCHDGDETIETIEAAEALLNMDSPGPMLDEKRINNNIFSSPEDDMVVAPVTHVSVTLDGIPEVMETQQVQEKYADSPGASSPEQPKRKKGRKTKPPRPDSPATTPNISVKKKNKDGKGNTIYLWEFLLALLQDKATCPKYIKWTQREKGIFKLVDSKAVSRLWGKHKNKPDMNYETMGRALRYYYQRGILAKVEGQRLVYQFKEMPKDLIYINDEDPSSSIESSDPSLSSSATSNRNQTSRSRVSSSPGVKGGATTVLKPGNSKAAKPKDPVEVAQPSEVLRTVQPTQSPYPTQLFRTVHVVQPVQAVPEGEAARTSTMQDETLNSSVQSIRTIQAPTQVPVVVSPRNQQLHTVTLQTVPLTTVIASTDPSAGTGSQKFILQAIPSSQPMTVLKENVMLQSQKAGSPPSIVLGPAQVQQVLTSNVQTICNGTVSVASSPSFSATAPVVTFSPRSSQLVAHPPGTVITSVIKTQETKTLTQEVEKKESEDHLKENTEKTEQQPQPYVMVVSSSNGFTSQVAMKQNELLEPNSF
Chain of SPIB (Q01892 whole entry): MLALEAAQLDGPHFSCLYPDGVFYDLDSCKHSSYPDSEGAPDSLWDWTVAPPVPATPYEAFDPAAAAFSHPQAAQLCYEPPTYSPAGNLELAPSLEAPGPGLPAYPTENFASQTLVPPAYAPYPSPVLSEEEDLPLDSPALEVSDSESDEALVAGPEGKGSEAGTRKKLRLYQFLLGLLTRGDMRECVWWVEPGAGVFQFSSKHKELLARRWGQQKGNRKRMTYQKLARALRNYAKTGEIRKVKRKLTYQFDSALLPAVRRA

In the case of ACTCTC, the binding signal is 1.5 fold enrichment (6-mer frequency, TF over GST control) with FLI1; 1.59 fold enrichment (6-mer frequency, TF over GST control) in the assay with ELK1; 1.41 fold enrichment (6-mer frequency, TF over GST control) in the assay with GABPA; 1.47 fold enrichment (6-mer frequency, TF over GST control) in the assay with ERG; 1.55 fold enrichment (6-mer frequency, TF over GST control) with ELF1; 1.47 fold enrichment (6-mer frequency, TF over GST control) with EHF. The binding signal with SPI1 is 1.49 fold enrichment (6-mer frequency, TF over GST control); in the assay with SPIB, 1.47 fold enrichment (6-mer frequency, TF over GST control); with ELK3, 1.44 fold enrichment (6-mer frequency, TF over GST control).
On to TATTTA, for which the binding signal with FLI1 is 1.48 fold enrichment (6-mer frequency, TF over GST control); with ELK1 it was 1.5 fold enrichment (6-mer frequency, TF over GST control); in the assay with GABPA, 1.39 fold enrichment (6-mer frequency, TF over GST control); with ERG it was 1.38 fold enrichment (6-mer frequency, TF over GST control); with ELF1, 1.42 fold enrichment (6-mer frequency, TF over GST control); with EHF, 1.43 fold enrichment (6-mer frequency, TF over GST control). In addition, the binding signal is 1.46 fold enrichment (6-mer frequency, TF over GST control) in the assay with SPI1; 1.39 fold enrichment (6-mer frequency, TF over GST control) with SPIB; 1.61 fold enrichment (6-mer frequency, TF over GST control) with ELK3.
In the case of ATATTA, the binding signal was 1.08 fold enrichment (6-mer frequency, TF over GST control) with FLI1; 1.11 fold enrichment (6-mer frequency, TF over GST control) with ELK1; 1.12 fold enrichment (6-mer frequency, TF over GST control) with GABPA; 1.09 fold enrichment (6-mer frequency, TF over GST control) with ERG; 1.16 fold enrichment (6-mer frequency, TF over GST control) in the assay with ELF1; 1.08 fold enrichment (6-mer frequency, TF over GST control) with EHF. The binding signal is 1.03 fold enrichment (6-mer frequency, TF over GST control) with SPI1; 1.16 fold enrichment (6-mer frequency, TF over GST control) with SPIB; 1.13 fold enrichment (6-mer frequency, TF over GST control) with ELK3.
Take TGGTCT: the binding signal was 1.56 fold enrichment (6-mer frequency, TF over GST control) with FLI1; 1.69 fold enrichment (6-mer frequency, TF over GST control) in the assay with ELK1; 1.47 fold enrichment (6-mer frequency, TF over GST control) in the assay with GABPA; 1.49 fold enrichment (6-mer frequency, TF over GST control) in the assay with ERG; 1.49 fold enrichment (6-mer frequency, TF over GST control) in the assay with ELF1; 1.66 fold enrichment (6-mer frequency, TF over GST control) in the assay with EHF. Moreover, the binding signal with SPI1 was 1.58 fold enrichment (6-mer frequency, TF over GST control); in the assay with SPIB, 1.76 fold enrichment (6-mer frequency, TF over GST control); with ELK3 it was 1.65 fold enrichment (6-mer frequency, TF over GST control).
As to AATCAC, the binding signal is 1.03 fold enrichment (6-mer frequency, TF over GST control) in the assay with FLI1; 1.08 fold enrichment (6-mer frequency, TF over GST control) with ELK1; 1.15 fold enrichment (6-mer frequency, TF over GST control) with GABPA; 1.08 fold enrichment (6-mer frequency, TF over GST control) with ERG; 1.14 fold enrichment (6-mer frequency, TF over GST control) with ELF1; 1.08 fold enrichment (6-mer frequency, TF over GST control) in the assay with EHF. The binding signal in the assay with SPI1 is 1.12 fold enrichment (6-mer frequency, TF over GST control); with SPIB, 1.07 fold enrichment (6-mer frequency, TF over GST control); in the assay with ELK3, 1.12 fold enrichment (6-mer frequency, TF over GST control).
As to TATTAC, the binding signal with FLI1 was 1.24 fold enrichment (6-mer frequency, TF over GST control); in the assay with ELK1, 1.2 fold enrichment (6-mer frequency, TF over GST control); with GABPA, 1.09 fold enrichment (6-mer frequency, TF over GST control); in the assay with ERG it was 1.16 fold enrichment (6-mer frequency, TF over GST control); with ELF1, 1.19 fold enrichment (6-mer frequency, TF over GST control); with EHF, 1.19 fold enrichment (6-mer frequency, TF over GST control). In addition, the binding signal with SPI1 is 1.12 fold enrichment (6-mer frequency, TF over GST control); with SPIB it was 1.21 fold enrichment (6-mer frequency, TF over GST control); in the assay with ELK3 it was 1.16 fold enrichment (6-mer frequency, TF over GST control).
TGCTAT: the binding signal with FLI1 was 1.42 fold enrichment (6-mer frequency, TF over GST control); with ELK1, 1.36 fold enrichment (6-mer frequency, TF over GST control); with GABPA, 1.47 fold enrichment (6-mer frequency, TF over GST control); with ERG, 1.41 fold enrichment (6-mer frequency, TF over GST control); with ELF1, 1.46 fold enrichment (6-mer frequency, TF over GST control); with EHF, 1.49 fold enrichment (6-mer frequency, TF over GST control). The binding signal with SPI1 was 1.33 fold enrichment (6-mer frequency, TF over GST control); in the assay with SPIB, 1.47 fold enrichment (6-mer frequency, TF over GST control); with ELK3 it was 1.63 fold enrichment (6-mer frequency, TF over GST control).
On to TATAGT, for which the binding signal with FLI1 is 1.12 fold enrichment (6-mer frequency, TF over GST control); in the assay with ELK1, 1.1 fold enrichment (6-mer frequency, TF over GST control); in the assay with GABPA it was 1.11 fold enrichment (6-mer frequency, TF over GST control); in the assay with ERG, 1.05 fold enrichment (6-mer frequency, TF over GST control); in the assay with ELF1, 1.07 fold enrichment (6-mer frequency, TF over GST control); with EHF, 1.12 fold enrichment (6-mer frequency, TF over GST control). Besides, the binding signal was 1.06 fold enrichment (6-mer frequency, TF over GST control) with SPI1; 1.04 fold enrichment (6-mer frequency, TF over GST control) with SPIB; 1.03 fold enrichment (6-mer frequency, TF over GST control) with ELK3.
